Laboratory results from the supplement of paper PMC10849652.
About 8,800 targets were measured; listed, in parts, are those with a hit and a random draw of the rest. About 0.5% of all pairs of compound and target were hits.

Tests used:
Test in all cases: log2 fold change, soluble protein after heating vs DMSO (PISA); higher = thermal stabilisation; K562 lysate, 10 uM; active = over 0.2 and 3.5 SD of the protein, either way, in both replicates (recomputed)
[1] = compound: C1=CC=C(C=C1)[C@H](COC2=CC3=C(C=C2)NC(=O)N3)NC(=O)C4=CC=CN(C4=O)CC5=CC(=C(C=C5)F)F
How it was run: (§1)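 K562 pellets were dounce-homogenised in PBS pH 7.4 containing 1 mM MgCl2, and the crude extract, at 1 mg/mL protein, was exposed to 10 μM compound for 30 min. Aliquots were heated for 3 min across 48°C-58°C, pooled, brought to 0.5% NP-40 at 4°C and spun at 21,000xg for 90 min, with the supernatant taken as soluble protein. TMTpro 16plex LC-MS/MS with equalised channel sums quantified that protein. Values are log-two fold changes in thermal stability relative to solvent controls, taken from duplicates.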

[2] = compound: CC1=C(SC2=C1C(=N[C@H](C3=NN=C(N32)C)CC(=O)N)C4=CC=C(C=C4)Cl)C
How it was run: as §1

[3] = compound: CC1=C2C(=CC=C1)N=C(N(C2=O)C3=CC=CC=C3C)CN4C=NC5=C(N=CN=C54)N
How it was run: as §1

[4] = compound: Cc1sc2c(c1C)C(c1ccc(Cl)cc1)=N[C@@H](CC(=O)OC(C)(C)C)c1nnc(C)n1-2
How it was run: as §1

[5] = compound: c1ccc([C@@H]2C[C@H]2NC2CCNCC2)cc1
How it was run: as §1

Measured: log2 fold change

ARMC6 (UniProt Q6NXE6)
inactive: [1] -0.046 | [2] -0.012 | [3] -0.017 | [4] 0.003 | [5] 0.043

ABCD3 (UniProt P28288)
inactive: [1] 0.178 | [2] -0.094 | [3] 0.016 | [4] 0.013 | [5] 0.01

ADD1 isoform 4 (UniProt P35611)
UniProt P35611, sequence (P35611 whole entry, looked up): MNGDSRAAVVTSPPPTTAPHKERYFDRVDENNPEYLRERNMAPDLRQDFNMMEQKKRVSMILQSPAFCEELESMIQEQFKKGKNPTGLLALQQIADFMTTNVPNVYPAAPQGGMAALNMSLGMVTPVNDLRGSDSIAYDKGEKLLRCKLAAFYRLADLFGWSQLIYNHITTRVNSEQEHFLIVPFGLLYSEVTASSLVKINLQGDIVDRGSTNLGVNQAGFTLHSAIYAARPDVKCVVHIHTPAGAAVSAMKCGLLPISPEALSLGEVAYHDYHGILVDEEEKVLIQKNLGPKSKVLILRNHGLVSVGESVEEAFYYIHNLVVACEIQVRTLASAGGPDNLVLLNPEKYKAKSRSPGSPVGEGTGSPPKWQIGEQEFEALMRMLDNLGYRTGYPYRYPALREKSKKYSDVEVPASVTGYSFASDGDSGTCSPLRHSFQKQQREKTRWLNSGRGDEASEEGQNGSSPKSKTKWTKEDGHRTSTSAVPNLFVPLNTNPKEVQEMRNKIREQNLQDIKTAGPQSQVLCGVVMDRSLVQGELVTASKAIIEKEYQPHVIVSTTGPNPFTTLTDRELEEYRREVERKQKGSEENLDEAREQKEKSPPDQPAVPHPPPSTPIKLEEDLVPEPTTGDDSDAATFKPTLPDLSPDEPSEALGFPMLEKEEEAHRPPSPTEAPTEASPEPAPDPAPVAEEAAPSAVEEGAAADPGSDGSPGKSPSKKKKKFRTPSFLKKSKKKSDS
inactive: [1] 0.22 | [2] 0.088 | [3] 0.12 | [4] -0.099 | [5] -0.571

ALKBH4 (UniProt Q9NXW9)
inactive: [1] 0.011 | [2] 0.025 | [3] 0.032 | [4] 0.01 | [5] -0.017

ALG3 (UniProt Q92685)
inactive: [1] 0.002 | [2] -0.006 | [3] 0.048 | [4] -0.035 | [5] -0.127

ARHGEF1 (UniProt M0QZR4)
inactive: [1] -0.046 | [2] 0.006 | [3] -0.017 | [4] -0.017 | [5] 0.004

APAF1 (UniProt O14727)
inactive: [1] -0.013 | [2] 0.004 | [3] 0.022 | [4] 0.012 | [5] 0.02

AGPS (UniProt O00116)
inactive: [1] -0.103 | [2] 0.016 | [3] 0.035 | [4] 0.019 | [5] -0.006

ANKRD54 (UniProt Q6NXT1)
inactive: [1] 0.011 | [2] -0.04 | [3] 0.038 | [4] -0.042 | [5] -0.024

ACAA1 (UniProt P09110)
inactive: [1] -0.004 | [2] 0.007 | [3] -0.005 | [4] 0.046 | [5] -0.003

ASNS (UniProt P08243)
UniProt P08243, sequence (P08243 whole entry, looked up): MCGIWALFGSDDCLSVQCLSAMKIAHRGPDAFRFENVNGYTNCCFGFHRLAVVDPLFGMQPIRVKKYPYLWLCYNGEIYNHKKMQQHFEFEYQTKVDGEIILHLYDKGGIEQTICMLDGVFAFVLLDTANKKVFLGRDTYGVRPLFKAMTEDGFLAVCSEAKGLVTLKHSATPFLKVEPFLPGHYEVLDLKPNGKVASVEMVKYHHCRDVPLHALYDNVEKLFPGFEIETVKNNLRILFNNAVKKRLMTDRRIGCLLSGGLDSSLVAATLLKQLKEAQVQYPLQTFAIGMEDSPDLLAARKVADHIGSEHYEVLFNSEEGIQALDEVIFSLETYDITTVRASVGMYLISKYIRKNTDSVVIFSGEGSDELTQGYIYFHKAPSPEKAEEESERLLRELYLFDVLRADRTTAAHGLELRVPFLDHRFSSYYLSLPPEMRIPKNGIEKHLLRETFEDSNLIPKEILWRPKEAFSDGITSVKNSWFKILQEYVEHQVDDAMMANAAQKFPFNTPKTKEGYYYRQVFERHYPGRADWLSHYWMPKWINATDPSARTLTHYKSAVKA
inactive: [1] 0.006 | [2] 0.021 | [3] 0.027 | [4] 0.057 | [5] 0.033

AP3D1 isoform 5 (UniProt O14617)
inactive: [1] 0.042 | [2] -0.027 | [3] 0.003 | [4] 0.025 | [5] -0.028

ASCC2 (UniProt Q9H1I8)
inactive: [1] 0.181 | [2] 0.063 | [3] -0.027 | [4] -0.019 | [5] 0.076

AARS2 (UniProt Q5JTZ9)
inactive: [1] 0.014 | [2] -0.076 | [3] 0.026 | [4] 0.041 | [5] 0.045

ACACB (UniProt O00763)
inactive: [1] -0.018 | [2] 0.002 | [3] 0.01 | [4] 0.074 | [5] 0.014

ACTBL2 (UniProt Q562R1)
inactive: [1] 0.138 | [2] -0.194 | [3] -0.016 | [4] 0.106 | [5] 0.365

AKR1C2 (UniProt P52895)
inactive: [1] -0.012 | [2] 0.047 | [3] 0.047 | [4] -0.184 | [5] -0.107

ARHGAP6 (UniProt O43182)
inactive: [1] -0.026 | [2] -0.023 | [3] -0.012 | [4] 0.018 | [5] 0.02

ANLN (UniProt Q9NQW6)
inactive: [1] 0.04 | [2] -0.014 | [3] 0.053 | [4] 0.015 | [5] 0.005

APEX1 (UniProt P27695)
inactive: [1] 0.055 | [2] 0.007 | [3] -0.007 | [4] 0.086 | [5] 0.131

ADK, A0A5F9ZH76
inactive: [1] -0.136 | [2] 0.197

ALDH1L2 (UniProt Q3SY69)
inactive: [1] 0.015 | [2] 0.041 | [3] 0.052 | [4] -0.009 | [5] -0.023

ACACA isoform 4 (UniProt Q13085)
inactive: [1] 0.001 | [2] 0.027 | [3] 0.019 | [4] 0.027 | [5] 0.085

ANKRD27 (UniProt Q96NW4)
inactive: [1] -0.025 | [2] 0.022 | [3] -0.011 | [4] 0.042 | [5] -0.002

ARMCX5 (UniProt Q6P1M9)
inactive: [1] 0.021 | [2] -0.07 | [3] 0.057 | [4] 0.036 | [5] -0.03

AIMP2 isoform 2 (UniProt Q13155)
inactive: [1] 0.182 | [2] 0.029

ALDH1A1 (UniProt P00352)
UniProt P00352, sequence (P00352 whole entry, looked up): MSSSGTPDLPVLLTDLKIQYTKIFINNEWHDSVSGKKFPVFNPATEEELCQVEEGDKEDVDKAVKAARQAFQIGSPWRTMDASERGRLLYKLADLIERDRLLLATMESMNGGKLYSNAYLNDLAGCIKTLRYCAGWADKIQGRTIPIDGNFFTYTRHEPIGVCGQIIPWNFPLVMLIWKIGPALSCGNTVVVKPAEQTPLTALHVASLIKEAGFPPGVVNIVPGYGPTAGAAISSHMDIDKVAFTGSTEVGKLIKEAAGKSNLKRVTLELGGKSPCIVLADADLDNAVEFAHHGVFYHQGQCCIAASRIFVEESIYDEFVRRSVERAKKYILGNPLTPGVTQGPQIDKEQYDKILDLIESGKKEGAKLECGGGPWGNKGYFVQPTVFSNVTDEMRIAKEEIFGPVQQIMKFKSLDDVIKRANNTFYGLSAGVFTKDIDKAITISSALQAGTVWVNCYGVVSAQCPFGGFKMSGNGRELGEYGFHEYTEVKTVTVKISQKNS
inactive: [1] -0.032 | [2] 0.006 | [3] -0.028 | [4] -0.011 | [5] 0.045

ACSL4 (UniProt O60488)
inactive: [1] -0.058 | [2] 0.046 | [3] 0.032 | [4] -0.106 | [5] 0.038

ACAT1 (UniProt P24752)
UniProt P24752, sequence (P24752 whole entry, looked up): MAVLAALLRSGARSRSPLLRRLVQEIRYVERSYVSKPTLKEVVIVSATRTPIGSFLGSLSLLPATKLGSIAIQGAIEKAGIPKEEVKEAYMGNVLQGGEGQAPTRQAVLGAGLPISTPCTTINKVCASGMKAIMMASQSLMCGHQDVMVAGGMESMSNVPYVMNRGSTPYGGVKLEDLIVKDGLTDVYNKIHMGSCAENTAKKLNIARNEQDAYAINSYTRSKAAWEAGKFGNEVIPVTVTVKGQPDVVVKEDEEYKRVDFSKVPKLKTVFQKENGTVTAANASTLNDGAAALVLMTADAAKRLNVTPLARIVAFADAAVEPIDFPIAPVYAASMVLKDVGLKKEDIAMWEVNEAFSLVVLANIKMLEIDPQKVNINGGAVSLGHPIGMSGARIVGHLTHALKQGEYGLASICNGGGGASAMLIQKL
inactive: [1] -0.007 | [2] 0.029 | [3] -0.016 | [4] 0.031 | [5] 0.024

AIMP2 (UniProt Q13155)
inactive: [1] -0.028 | [2] 0.021 | [3] 0.013 | [4] 0.036 | [5] 0.041

ACADS (UniProt P16219)
inactive: [1] -0.015 | [2] 0.069 | [3] 0.054 | [4] 0.013 | [5] 0.003

ANAPC7 (UniProt Q9UJX3)
inactive: [1] -0.008 | [2] -0.003 | [3] -0.002 | [4] 0.023 | [5] 0.048

ACADM isoform 2 (UniProt P11310)
inactive: [1] -0.071 | [2] -0.035 | [3] 0.043 | [4] 0.017 | [5] 0.013

ASB6 (UniProt Q9NWX5)
inactive: [1] 0.012 | [2] 0.125 | [3] 0.005 | [4] 0.016 | [5] 0.028

ACLY (UniProt P53396)
inactive: [1] 0.011 | [2] 0.03 | [3] 0.004 | [4] 0.03 | [5] 0.023

AKAP8L (UniProt Q9ULX6)
inactive: [1] 0.011 | [2] -0.005 | [3] -0.001 | [4] 0.018 | [5] -0.02

ALG13 (UniProt Q9NP73)
inactive: [1] -0.015 | [2] -0.018 | [3] 0.09 | [4] 0.037 | [5] -0.087

ABHD16A (UniProt O95870)
UniProt O95870, sequence (O95870 whole entry, looked up): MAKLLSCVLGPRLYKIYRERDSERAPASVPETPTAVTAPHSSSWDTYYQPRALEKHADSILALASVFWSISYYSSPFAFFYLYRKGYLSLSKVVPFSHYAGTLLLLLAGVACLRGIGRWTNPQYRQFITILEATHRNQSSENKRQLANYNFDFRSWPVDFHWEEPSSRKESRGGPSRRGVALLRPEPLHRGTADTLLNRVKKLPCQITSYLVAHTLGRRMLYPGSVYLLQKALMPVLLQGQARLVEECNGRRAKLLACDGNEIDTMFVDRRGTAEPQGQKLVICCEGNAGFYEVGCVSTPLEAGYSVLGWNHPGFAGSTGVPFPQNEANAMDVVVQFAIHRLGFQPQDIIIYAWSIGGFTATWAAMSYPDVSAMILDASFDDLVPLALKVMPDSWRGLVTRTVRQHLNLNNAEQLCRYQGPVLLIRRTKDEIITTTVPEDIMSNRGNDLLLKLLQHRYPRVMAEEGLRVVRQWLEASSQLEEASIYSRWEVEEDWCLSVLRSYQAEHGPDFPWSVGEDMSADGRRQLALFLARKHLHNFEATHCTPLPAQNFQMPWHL
inactive: [1] -0.011 | [2] 0.008 | [3] 0.07 | [4] 0.059 | [5] 0.028

ABCA3 (UniProt Q99758)
UniProt Q99758, sequence (Q99758 whole entry, looked up): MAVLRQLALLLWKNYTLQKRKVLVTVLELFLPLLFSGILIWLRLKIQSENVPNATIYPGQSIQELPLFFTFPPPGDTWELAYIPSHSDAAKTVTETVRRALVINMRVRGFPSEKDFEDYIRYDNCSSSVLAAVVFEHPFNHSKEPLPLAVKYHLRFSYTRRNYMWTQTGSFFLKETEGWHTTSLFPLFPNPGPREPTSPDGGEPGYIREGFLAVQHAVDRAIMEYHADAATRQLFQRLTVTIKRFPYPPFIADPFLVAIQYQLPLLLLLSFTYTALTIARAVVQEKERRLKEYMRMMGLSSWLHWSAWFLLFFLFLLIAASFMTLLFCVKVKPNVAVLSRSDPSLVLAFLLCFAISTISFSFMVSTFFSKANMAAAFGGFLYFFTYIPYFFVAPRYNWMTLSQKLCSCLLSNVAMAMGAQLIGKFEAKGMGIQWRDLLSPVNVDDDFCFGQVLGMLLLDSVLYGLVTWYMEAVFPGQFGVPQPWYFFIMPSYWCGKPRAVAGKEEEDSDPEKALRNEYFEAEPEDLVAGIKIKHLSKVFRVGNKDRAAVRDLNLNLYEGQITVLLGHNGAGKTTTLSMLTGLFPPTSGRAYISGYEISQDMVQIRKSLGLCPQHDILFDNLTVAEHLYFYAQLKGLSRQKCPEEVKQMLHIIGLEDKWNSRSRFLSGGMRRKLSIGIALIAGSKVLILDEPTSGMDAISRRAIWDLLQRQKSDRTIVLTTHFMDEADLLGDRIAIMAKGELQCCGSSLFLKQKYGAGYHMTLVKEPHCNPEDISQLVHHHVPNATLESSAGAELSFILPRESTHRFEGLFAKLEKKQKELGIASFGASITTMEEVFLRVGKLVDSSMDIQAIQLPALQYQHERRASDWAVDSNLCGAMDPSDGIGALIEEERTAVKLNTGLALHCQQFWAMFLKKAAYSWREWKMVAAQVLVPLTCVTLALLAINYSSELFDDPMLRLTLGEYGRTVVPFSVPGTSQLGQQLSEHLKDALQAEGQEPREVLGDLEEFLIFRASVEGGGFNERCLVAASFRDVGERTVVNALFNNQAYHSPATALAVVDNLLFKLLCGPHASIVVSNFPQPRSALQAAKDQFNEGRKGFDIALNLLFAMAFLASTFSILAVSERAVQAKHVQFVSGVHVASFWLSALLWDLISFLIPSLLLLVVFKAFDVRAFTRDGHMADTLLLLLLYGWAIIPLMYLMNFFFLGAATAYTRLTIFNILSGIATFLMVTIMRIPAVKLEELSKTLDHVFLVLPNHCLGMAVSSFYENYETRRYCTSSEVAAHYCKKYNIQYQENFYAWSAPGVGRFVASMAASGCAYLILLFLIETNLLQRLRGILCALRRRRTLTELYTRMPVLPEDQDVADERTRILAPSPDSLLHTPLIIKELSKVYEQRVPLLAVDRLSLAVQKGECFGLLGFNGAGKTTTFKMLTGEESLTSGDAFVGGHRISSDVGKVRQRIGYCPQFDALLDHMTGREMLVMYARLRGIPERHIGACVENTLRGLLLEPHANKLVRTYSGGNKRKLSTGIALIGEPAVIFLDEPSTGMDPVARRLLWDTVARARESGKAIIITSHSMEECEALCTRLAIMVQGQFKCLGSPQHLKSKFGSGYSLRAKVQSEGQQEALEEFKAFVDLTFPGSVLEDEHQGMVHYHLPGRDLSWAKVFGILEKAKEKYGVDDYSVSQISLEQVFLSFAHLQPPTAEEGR
inactive: [1] 0.112 | [2] 0.038 | [3] 0.006 | [4] -0.01 | [5] -0.005

ARL1 (UniProt P40616)
UniProt P40616, sequence (P40616 whole entry, looked up): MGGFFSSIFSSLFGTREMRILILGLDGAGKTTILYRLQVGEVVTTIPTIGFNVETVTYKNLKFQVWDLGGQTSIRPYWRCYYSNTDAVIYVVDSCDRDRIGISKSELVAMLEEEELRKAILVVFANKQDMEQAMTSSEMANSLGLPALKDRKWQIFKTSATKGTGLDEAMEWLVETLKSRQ
inactive: [1] 0.094 | [2] 0.023 | [3] 0.051 | [4] -0.026 | [5] 0.026

ANP32A (UniProt P39687)
inactive: [1] 0.007 | [2] 0.02 | [3] 0 | [4] 0.07 | [5] -0.033

ARMCX3 (UniProt Q9UH62)
inactive: [1] 0.015 | [2] 0.009 | [3] 0.029 | [4] -0.074 | [5] 0.053

AFF1 isoform 2 (UniProt P51825)
inactive: [1] -0.109 | [2] 0.133 | [3] -0.006 | [4] -0.087 | [5] -0.118

AK1 (UniProt P00568)
inactive: [1] -0.032 | [2] 0.024 | [3] -0.009 | [4] 0.012 | [5] 0.2

AKAP11 (UniProt Q9UKA4)
inactive: [1] 0.025 | [2] -0.008 | [3] 0.059 | [4] -0.041 | [5] -0.012

ARL8A (UniProt Q96BM9)
inactive: [1] 0.038 | [2] -0.02 | [3] -0.157 | [4] 0.093 | [5] 0.1

ANXA2 isoform 2 (UniProt P07355)
inactive: [1] 0 | [2] -0.005 | [3] -0.019 | [4] 0.024 | [5] 0.02

ANKRD52 (UniProt Q8NB46)
inactive: [1] -0.004 | [2] -0.036 | [3] 0.056 | [4] 0.055 | [5] 0.004

ADK (UniProt P55263)
UniProt P55263, sequence (P55263 whole entry, looked up): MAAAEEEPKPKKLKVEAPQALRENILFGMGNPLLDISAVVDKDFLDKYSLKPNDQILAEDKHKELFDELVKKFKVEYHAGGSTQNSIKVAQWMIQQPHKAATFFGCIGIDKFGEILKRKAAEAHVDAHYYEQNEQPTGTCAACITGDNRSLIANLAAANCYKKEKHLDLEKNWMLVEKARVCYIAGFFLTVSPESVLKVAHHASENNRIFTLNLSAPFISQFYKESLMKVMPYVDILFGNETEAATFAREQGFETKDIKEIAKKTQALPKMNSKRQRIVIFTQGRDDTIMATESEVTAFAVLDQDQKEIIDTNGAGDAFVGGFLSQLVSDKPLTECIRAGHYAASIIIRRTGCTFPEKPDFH
inactive: [1] 0.059 | [2] -0.035 | [3] 0.051 | [4] -0.036 | [5] -0.133

ABHD12 isoform 2 (UniProt Q8N2K0)
inactive: [1] 0.008 | [2] 0.042 | [3] 0.003 | [4] 0.031 | [5] 0.042

ABI1 isoform 9 (UniProt Q8IZP0)
inactive: [1] -0.013 | [2] -0.008 | [3] -0.006 | [4] -0.004 | [5] -0.117

ALG8 (UniProt Q9BVK2)
inactive: [1] 0.034 | [2] 0.001 | [3] 0.059 | [4] -0.013 | [5] -0.008

AKR1C3 (UniProt P42330)
inactive: [1] 0.031 | [2] 0.05 | [3] 0.022 | [4] -0.04 | [5] 0.031

ADAR isoform 4 (UniProt P55265)
inactive: [1] -0.188 | [2] 0.116 | [3] 0.035 | [4] 0.005 | [5] 0.032
